PubChem BioAssay (NCI)
About 79,000 compounds went through this panel and 15% of them were active in at least one assay; those are over-represented in the sample as a whole. Values without a mark were called inactive. The source made the active and inactive calls. No stated cut-off is given here; in the data, active means growth inhibition above about 70%; inactive means the rest.

Assay: NCI Yeast Anticancer Drug Screen. Data for the rad50EPP+ strain (AID 151);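 further: 0% = growth of vehicle-treated control cultures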
Details: S. cerevisiae rad50 mutant strain, active compounds read high
Method: Growth inhibition of yeast strains with defined genetic alterations is measured as a screen for potential anti-cancer activity. Selected strains with alterations in DNA damage repair or cell cycle control were exposed to compounds and growth inhibition was measured relative to vehicle treated controls. The strain used in this assay is rad50EPP+

SMILES	growth inhibition (at 1.2 µM)	growth inhibition (at 3.7 µM)	growth inhibition (at 11.0 µM)	growth inhibition (at 33.0 µM)	growth inhibition (at 100.0 µM)
CC1CCCN(CCc2ccccc2)CC1 (stereo not given)	2%	3%	4%	4%	5%
NC1=NCC(c2ccc(Cl)cc2)O1 (stereo not given)	-2%	0%	0%	4%	4%
COC(=O)C(F)C(Br)C(=O)OC (stereo not given)	28%	90% (active)	97% (active)	98% (active)	97% (active)
CN(N=O)C(=O)NNC(=O)N(C)N=O	3%	16%	62%	93% (active)	95% (active)
O=[N+]([O-])O.[NH-]C1CCCCC1[NH-].[NH-]C1CCCCC1[NH-].[NH-]C1CCCCC1[NH-].[OH-].[OH-].[OH-].[Pt+4].[Pt+4].[Pt+4] (stereo not given)	-28%	-26%	-19%	-28%	-31%
CC1CCC2(NC1)OC1CC3C4CCC5CC(OC6OC(CO)C(OC7OC(CO)C(O)C(OC8OCC(O)C(O)C8O)C7OC7OC(CO)C(O)C(O)C7O)C(O)C6O)CCC5(C)C4CCC3(C)C1C2C (stereo not given)	21%	3%	8%	13%	27%
CCS(=O)(=O)[O][Sn]([CH2]C)([CH2]C)[O]S(=O)(=O)CC	-47%	-43%	-51%	-33%	-35%
CCc1cccc(C(C)C)c1NC1=C([n+]2ccc(C)cc2)C(=O)c2ccccc2C1=O	0%	7%	17%	31%	38%
